# Reference: PubChem BioAssay (NCI)
# About 79,000 compounds went through this panel and 15% of them were active in at least one assay; those are over-represented in the sample as a whole. Unmarked numbers belong to inactive results. The source made the active and inactive calls. Rule as the data show it: active = growth inhibition above about 70%; inactive = the rest.
# Assay: NCI Yeast Anticancer Drug Screen. Data for the rad50 strain (AID 155);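 also: 0% = growth of vehicle-only cultures of the same strain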
# Settings: S. cerevisiae rad50 strain growth inhibition; at 50.0 µM; hits give high values
# How it was run: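 Growth of the mutant yeast was measured after compound exposure and referenced to vehicle-treated cultures.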
row,Compound,growth inhibition
1,Nc1ncnc(N2CCOCC2)c1N,11.7%
2,CN(C)c1ccc2c(NCCCCCCNc3ccnc4cc(N(C)C)ccc34)ccnc2c1,84.5% (active)
3,CC(C)N=Cc1cc(Br)cc(Br)c1O.CC(C)N=Cc1cc(Br)cc(Br)c1O.[Co],92% (active)
4,O=C1c2ccc(O)cc2C(=O)c2c1ccc(O)c2O,76% (active)
5,COc1cc2c[n+](C)c3c4cc(OC)c(OCc5ccccc5)cc4c(OCc4ccccc4)cc3c2cc1OC,59.4%
6,O=C(Nc1ccc(Cl)cc1)OCC1C2C=CC(C2)C1CO (stereo not given),86.8% (active)
7,Cn1nc(-c2ccccc2NC(=O)C(F)(F)F)c(=O)n(C)c1=S,56.9%
8,OCc1c2c(cc3c1CC1(C3)Cc3cc4c(c(CO)c3C1)CCC4)CCC2,8.5%
9,O=C(C[n+]1ccccc1)N=N/C(C(=O)Nc1c(Cl)c(O)c2ccccc2c1O)=C1/C(=O)Oc2cc(O)ccc2C1=O,97.3% (active)
10,Cc1cc(Cl)c(O)c(-c2cc(-c3ccccc3O)c(C#N)c(N)n2)c1,59.5%
11,CCCCNc1ncc(OCC)c(NCCCC)n1,73.5% (active)
12,C#CCCCCCOC(=O)c1cc([N+](=O)[O-])cc([N+](=O)[O-])c1,98.5% (active)
13,C=C(C)C1(C(=O)OCC(Cl)(Cl)Cl)NC(=O)C(NC(=O)COc2ccccc2)=CO1 (stereo not given),94.8% (active)
14,Cc1ccc(SCC#CC#CCS(=O)c2ccc(C)cc2)cc1 (stereo not given),98.3% (active)
15,CCCCCCCCCCCCCCCC1C(N)C(=O)N(C)N1C (stereo not given),89.7% (active)
16,O=c1c(O)cc2c(O)oc3c(=O)c(O)c(O)c4c(O)oc1c2c43,88.4% (active)
17,CCCCN(CCCC)CCNc1ccc(NS(=O)(=O)c2ccccc2)c2sc3ccccc3c(=O)c12,96.8% (active)
18,CCOC(=O)CC(N)CC(=O)OCC,94.8% (active)
19,O=c1cc(Cl)c(Cl)nn1-c1ccccc1,89.2% (active)
20,CC(=O)Nc1ccc(-c2ccccc2)cc1[N+](=O)[O-],14.9%

row,Compound,growth inhibition
1,O=C1OC(c2ccccc2)N/C1=C\c1ccc2c(c1)OCO2 (stereo not given),-45.7%
2,CCOc1c(N=Nc2ccc(Cl)cc2)c(-c2ccccc2)nn1C(=S)S,95.3% (active)
3,BrCN(CBr)c1ccc2c(c1)Cc1cc(Br)ccc1-2,70.4% (active)
4,COc1cc(NCCCCCCCC2CCCCN2)c2ncccc2c1 (stereo not given),86.2% (active)
5,Cc1cc(Br)cc(C)c1NC(=O)C(=O)C(C(=O)c1ccc2ccccc2c1)C1OC(=O)c2ccccc21 (stereo not given),12.5%
6,O=Cc1cc2c(s1)C(=O)c1sccc1C2=O,88.8% (active)
7,C=C1CC2(CC(C(C)C)CCC2C)OC1=O (stereo not given),7.5%
8,CCSC(=Nc1nc2ccc(NC(C)=O)cc2s1)SCC,97.2% (active)
9,CCOc1ccc2c(c1)n([O-])c1cc(Br)ccc1[n+]2=O,22.4%
10,CCCCC(CCCC)=NNC(=S)SC,83.9% (active)
11,COc1ccc2c(c1)CCc1c(CO)c(COC(=O)NC(C)C)n(C)c1-2,95.8% (active)
12,CSc1cc2c(cc1N)Cc1ccccc1-2,85.4% (active)
13,O=C1C=C(c2ccccc2)OC(c2ccccc2)C1 (stereo not given),43.1%
14,CCOc1ccc2nc([NH-])sc2c1.CCOc1ccc2nc([NH-])sc2c1.[Cl][Pt+2][Cl],26.4%
15,Cc1nc2c(Cl)nc(Cl)nc2s1,98.5% (active)
16,Cc1cc(O)n(Cc2ccccc2)c(=O)c1,48.5%
17,NCCC1=CCCCC1,88.2% (active)
18,CCOC(=O)/C(=C\n1c(=O)sc2ccccc21)C(=O)c1ccccc1,24.6%
19,Cc1ccc(S(=O)(=O)Nc2ccccc2C=O)cc1,99% (active)
20,CC1COC(c2cn[nH]c2C(N)=O)C1O (stereo not given),-0.5%

# Assay: NCI Yeast Anticancer Drug Screen. Data for the mec2-1 strain (AID 157)
# Settings: S. cerevisiae mec2-1 strain, at 5.0 µM (retest, dose inferred, filed as 0.5), hits give high values
# How it was run: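 Readout is yeast growth inhibition, normalised to vehicle-treated controls, in the mec2-1 strain exposed to compound.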
row,Compound,growth inhibition
1,Nc1ncnc(N2CCOCC2)c1N,0%
2,CN(C)c1ccc2c(NCCCCCCNc3ccnc4cc(N(C)C)ccc34)ccnc2c1,7%
3,CC(C)N=Cc1cc(Br)cc(Br)c1O.CC(C)N=Cc1cc(Br)cc(Br)c1O.[Co],54%
4,O=C1c2ccc(O)cc2C(=O)c2c1ccc(O)c2O,26%
5,COc1cc2c[n+](C)c3c4cc(OC)c(OCc5ccccc5)cc4c(OCc4ccccc4)cc3c2cc1OC,14%
6,O=C(Nc1ccc(Cl)cc1)OCC1C2C=CC(C2)C1CO (stereo not given),-1%
7,Cn1nc(-c2ccccc2NC(=O)C(F)(F)F)c(=O)n(C)c1=S,3%
8,OCc1c2c(cc3c1CC1(C3)Cc3cc4c(c(CO)c3C1)CCC4)CCC2,19%
9,O=C(C[n+]1ccccc1)N=N/C(C(=O)Nc1c(Cl)c(O)c2ccccc2c1O)=C1/C(=O)Oc2cc(O)ccc2C1=O,23%
10,Cc1cc(Cl)c(O)c(-c2cc(-c3ccccc3O)c(C#N)c(N)n2)c1,-22%
11,CCCCNc1ncc(OCC)c(NCCCC)n1,4%
12,C#CCCCCCOC(=O)c1cc([N+](=O)[O-])cc([N+](=O)[O-])c1,99% (active)
13,C=C(C)C1(C(=O)OCC(Cl)(Cl)Cl)NC(=O)C(NC(=O)COc2ccccc2)=CO1 (stereo not given),4%
14,Cc1ccc(SCC#CC#CCS(=O)c2ccc(C)cc2)cc1 (stereo not given),87% (active)
15,CCCCCCCCCCCCCCCC1C(N)C(=O)N(C)N1C (stereo not given),-25%
16,O=c1c(O)cc2c(O)oc3c(=O)c(O)c(O)c4c(O)oc1c2c43,23%
17,CCCCN(CCCC)CCNc1ccc(NS(=O)(=O)c2ccccc2)c2sc3ccccc3c(=O)c12,21%
18,CCOC(=O)CC(N)CC(=O)OCC,-47%
19,O=c1cc(Cl)c(Cl)nn1-c1ccccc1,12%
20,CC(=O)Nc1ccc(-c2ccccc2)cc1[N+](=O)[O-],-4%

row,Compound,growth inhibition
1,O=C1OC(c2ccccc2)N/C1=C\c1ccc2c(c1)OCO2 (stereo not given),17%
2,CCOc1c(N=Nc2ccc(Cl)cc2)c(-c2ccccc2)nn1C(=S)S,2%
3,BrCN(CBr)c1ccc2c(c1)Cc1cc(Br)ccc1-2,-3%
4,COc1cc(NCCCCCCCC2CCCCN2)c2ncccc2c1 (stereo not given),6%
5,Cc1cc(Br)cc(C)c1NC(=O)C(=O)C(C(=O)c1ccc2ccccc2c1)C1OC(=O)c2ccccc21 (stereo not given),4%
6,O=Cc1cc2c(s1)C(=O)c1sccc1C2=O,96% (active)
7,C=C1CC2(CC(C(C)C)CCC2C)OC1=O (stereo not given),13%
8,CCSC(=Nc1nc2ccc(NC(C)=O)cc2s1)SCC,-3%
9,CCOc1ccc2c(c1)n([O-])c1cc(Br)ccc1[n+]2=O,49%
10,CCCCC(CCCC)=NNC(=S)SC,5%
11,COc1ccc2c(c1)CCc1c(CO)c(COC(=O)NC(C)C)n(C)c1-2,98% (active)
12,CSc1cc2c(cc1N)Cc1ccccc1-2,8%
13,O=C1C=C(c2ccccc2)OC(c2ccccc2)C1 (stereo not given),-52%
14,CCOc1ccc2nc([NH-])sc2c1.CCOc1ccc2nc([NH-])sc2c1.[Cl][Pt+2][Cl],-1%
15,Cc1nc2c(Cl)nc(Cl)nc2s1,35%
16,Cc1cc(O)n(Cc2ccccc2)c(=O)c1,-51%
17,NCCC1=CCCCC1,5%
18,CCOC(=O)/C(=C\n1c(=O)sc2ccccc21)C(=O)c1ccccc1,19%
19,Cc1ccc(S(=O)(=O)Nc2ccccc2C=O)cc1,19%
20,CC1COC(c2cn[nH]c2C(N)=O)C1O (stereo not given),5%
